In the library only some 2.8% were active in any assay of this set; here they are far more common.
bovine MsrA act – bovine MsrA enzyme activators, primary screen, biochemical, absorbance, HTS; actives 0.3% (n = 360,000); activation, % at 10.6 µM; purified bovine MsrA, absorbance read-out; in the data active means activation above about 7.5%;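 further: 0% = vehicle and 100% = reference activator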
KLK7 zymogen act – proKLK7 zymogen activators, primary screen, biochemical, fluorescence intensity | Kallikrein-7 (Homo sapiens), P49862 | purified proKLK7, EDANS-DABCYL substrate fluorescence; 100% is mature enzyme control, 0% vehicle | activation, % at 7 µM | actives 0.9% (n = 370,000) | AID 652039, 2013;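 active means activation above the mean of all tested compounds plus 3 SD, computed per campaign excluding outliers beyond control limits, cut at about 13% in these data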
Target sequence (P49862 whole entry, looked up): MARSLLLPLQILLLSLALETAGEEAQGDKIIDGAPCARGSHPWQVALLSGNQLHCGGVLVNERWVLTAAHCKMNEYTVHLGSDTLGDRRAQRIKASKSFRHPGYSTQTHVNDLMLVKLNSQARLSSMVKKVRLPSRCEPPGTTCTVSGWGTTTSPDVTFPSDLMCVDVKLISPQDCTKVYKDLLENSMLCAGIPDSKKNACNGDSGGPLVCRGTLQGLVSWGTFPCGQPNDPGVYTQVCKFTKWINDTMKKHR
MsrA inhibitor – bovine MsrA enzyme inhibitors, primary screen, biochemical, absorbance, HTS; actives 0.75% (n = 360,000); AID 651718, 2012; inhibition, % at 15.5 µM; Methionine sulfoxide reductase A (Bos taurus); purified bovine MsrA, absorbance read-out; in the data active means inhibition above about 4.5%;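 further: 0% = vehicle wells with enzyme and 100% = reference inhibitor wells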
SMARCA2 act – SMARCA2 (BRM) function activators, primary screen, cell-based, luminescence, high throughput; MG213 cells, MMTV-luciferase reporter, dexamethasone, overnight; activation, % at 9.1 µM; actives 1% (n = 370,000); in the data active means activation above about 7.8%;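 further: 0% = vehicle wells and 100% = reference activator wells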
SMARCA2 act conf – SMARCA2 (BRM) function activators, confirmation, cell-based, luminescence, triplicate; shares compounds with SMARCA2 act; MG213 cells, MMTV-luciferase with dexamethasone, overnight; MG213 cells expressing E1A, Rb sequestered; DMSO wells 0%, reference activator 100%; activation, % at 9.1 µM; actives 30% (n = 3,500); AID 652260, 2013;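 active means activation above its plate's cutoff, the mean activation of tested wells plus 3 SD, cut at about 7.9% in these data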
GAL4-VP16 Luc – GAL4-VP16 luciferase reporter activation, counter-screen for SMARCA2 (BRM) activator project, cell-based, pG5luc, luminescence, high throughput; shares compounds with SMARCA2 act; HEK293 GAL4-VP16 pG5luc reporter; scaled: DMSO wells 0%, SAHA wells 100%; activation, % at 9.1 µM; actives 41% (n = 3,500); AID 686939, 2013;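 active means activation above the solvent-only control well mean plus 3 SD, averaged across control plates, cut at about 5.2% in these data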
* = called active by the depositor; nt = no result given; ! = a repeat was not active.

SMILES	bovine MsrA act	KLK7 zymogen act	MsrA inhibitor	SMARCA2 act	SMARCA2 act conf	GAL4-VP16 Luc
COCCNc1nc2cc(-c3ccc(C)cc3)sc2c(=O)n1C	-2.3	0.8	0.1	9.0*	8.8*	13.7*
Cc1ccc(C(=O)Nc2ccc(F)cc2)cc1NC1=NC2CS(=O)(=O)CC2S1 (configuration not stated)	-0.3	0.0	0.2	9.8*	-5.2	1.5
O=C(C(=O)N1CCC(CNS(=O)(=O)c2cc(C(F)(F)F)cc(C(F)(F)F)c2)CC1)c1cccs1	nt	-0.6	0.4	-3.5	nt	nt
CNC[C@@H]1OCc2ccccc2-c2c(n(C)c3ccccc23)C(=O)N([C@@H](C)CO)C[C@@H]1C	nt	-0.1	2.4	-3.4	nt	nt
O=c1oc2cc(Cl)ccc2n1CSc1nc2ccccc2s1	-4.0	-0.7	-0.3	8.8*	5.9	11.5*
CCOC(=O)c1nn(-c2ccc3ccccc3c2)cc1O	-3.6	0.4	4.1	8.2*	2.6	5.6*
Cc1ccc(-c2nc3ccccn3c2NCc2ccc3c(c2)OCO3)cc1	-2.8	-40.5	1.2	10.5*	8.2*	4.7
CC(C)c1ccc(C(=O)CN2C(=O)NC3(CCc4ccccc43)C2=O)cc1 (configuration not stated)	-11.7	0.2	0.3	10.5*	2.7	0.1
Cc1nnc(SCc2nc3ccccc3s2)n1N	-5.0	-0.5	0.7	8.5*	8.2*	4.6
Cn1cnc([N+](=O)[O-])c1Sc1ncn[nH]1	-1.8	-0.2	1.0	8.3*	0.8	0.2
CC(=O)N1CCN(c2ccnc3cc(Cl)ccc23)CC1	-8.3	-0.4	0.2	10.9*	-0.9	-1.1
O=c1cc(Cc2ccccc2)[nH]c(=S)[nH]1	1.8	0.9	0.6	-2.0	nt	nt
CCCCCCCCN1C(=O)[C@@H](CC(=O)NCCCOC)C[C@@]2(C(=O)OC)C1=C[C@H](COCc1ccccc1)O[C@@H]2C	nt	0.7	nt	-1.4	nt	nt
N=c1c2c(-c3ccccc3)c(-c3ccccc3)n(Cc3ccccc3)c2ncn1CCCn1ccnc1	0.8	0.6	0.6	14.6*	-0.7	-2.8
O=C(OCc1cn(Cc2cc(F)cc(F)c2)nn1)N1CCOCC1	nt	-0.1	nt	-6.3	nt	nt
C/C(N)=C(/C#N)C(=O)CSc1n[nH]c(-c2ccccc2Br)n1	-12.4	0.4	-0.4	8.6*!	-1.0	1.1
CCN1CC(c2ccccc2)C(c2ccc(Cl)cc2)=N1 (configuration not stated)	-3.4	0.7	-0.3	8.3*	1.9	-0.9
Nc1nc2ncccc2cc1C(=O)c1c[nH]c2ccccc12	nt	-0.3	nt	-0.8	nt	nt
Cn1c2ccc(F)cc2c2nnc(SCCN3CCOCC3)nc21	-2.4	0.1	0.5	12.6*	3.0	2.4
C/C(=N\NC(=O)c1ccc2c(c1)OCO2)c1cccnc1	-2.5	-0.2	0.3	5.8	nt	nt
COc1cccc(-c2cnc3c(NC=O)cc(-c4ccc(N5CCN(C)CC5)cc4)cn23)c1	1.9	0.1	0.5	15.4*	37.2*	3.0
O=C(Nc1ccc(O)cc1)/C(=C\C=C\c1ccccc1)NC(=O)c1ccccc1	-7.0	0.3	1.4	-4.1	nt	nt
Cc1ccc(Cc2c(-c3ccc(C)cc3)nc3cc(C)ccn23)cc1	-3.0	-2.4	-0.3	3.4	nt	nt
O=C(NN=C1CCCC1)c1cccc(O)c1	-9.3	-0.5	1.1	8.9*	2.5	1.0
CC(=O)Nc1ccccc1Oc1ccccc1	-2.7	0.2	-0.4	0.9	nt	nt
SMILES	bovine MsrA act	KLK7 zymogen act	MsrA inhibitor	SMARCA2 act	SMARCA2 act conf	GAL4-VP16 Luc
COc1ccccc1NS(=O)(=O)c1ccc2oc(N)nc2c1	-4.1	0.3	-0.9	10.6*	-0.4	2.5
Cc1cc(C)c(C)c(OCCOCCN2CCN(C)CC2)c1	-2.6	-0.9	1.6	-2.8	nt	nt
O=C(/C=C/Nc1ccc(F)cc1)c1cccs1	-5.0	0.1	0.9	8.8*	11.2*	13.7*
CCOC(=O)c1cnc2c(OC)cccc2c1N1CCN(c2ccccn2)CC1	-3.8	0.9	2.0	-5.1	nt	nt
c1ccc(-c2cc(N3CCCCC3)ncn2)cc1	-5.3	0.5	1.0	8.2*	8.5*	8.6*
CCOc1ccc2nc(SCC#N)c(C#N)cc2c1	-5.1	8.8	1.0	8.8*	7.8*	6.6*
Cc1ccc(S(=O)(=O)N2[C@@H](Cc3ccccc3)CO[C@H]2CC(=O)c2cccc3ccccc23)cc1	nt	0.2	0.6	-1.8	nt	nt
COc1ccc(-c2nc3ccc(C)cn3c2NCc2ccc3c(c2)OCO3)cc1	-4.2	-31.2	-0.4	5.3	nt	nt
N#Cc1ccccc1Sc1ccccc1N	-3.9	nt	nt	nt	nt	nt
COc1ccc(-c2nc(C#N)c(NCc3cccnc3)o2)cc1OC	0.2	-0.9	2.9	10.1*	-2.2	2.7
COC(=O)CCCn1cc(CN2CC(N3CCCCC3)CS2(=O)=O)nn1 (configuration not stated)	-1.6	-0.3	-0.4	-3.0	nt	nt
COc1ccc(NC(=O)/C=C/c2cccc(F)c2)cn1	-0.1	-0.3	0.0	11.6*	3.2	10.4*
CCN(CC)CCNc1nc(SC)nc2sc3c(c12)CCN(C)C3	-1.8	3.5	1.5	9.2*	7.5	0.2
CN(C)/C=C/C(=O)c1ccc2noc(-c3ccc(F)cc3)c2c1	-2.2	-1.7	0.7	11.2*	-1.0	-0.1
COc1ccc(CN2C[C@@]3(O)CC[C@@H](O)[C@@H](OC)[C@@H]3[C@@](C)(O)[C@@H]2CC=C(C)C)cc1	nt	-0.1	-0.3	-2.5	nt	nt
COCCNc1nc2cc(-c3cccc(C(F)(F)F)c3)sc2c(=O)n1C	-4.8	-0.3	0.2	-2.4	nt	nt
COc1ccc(C2CC2C(=O)c2ccccn2)cc1 (configuration not stated)	-1.1	0.0	0.7	8.6*	4.5	4.7
COC(=O)N1C[C@H](Oc2cccc3ccccc23)[C@H]2C[C@@H]1c1ccccc1O2	nt	0.7	-0.7	-0.9	nt	nt
CCOC(=O)c1c(C)[nH]c(C)c1S(=O)(=O)NCCc1ccc(SC)cc1	-4.3	0.5	3.5	11.8*	-1.3	0.9
O=C(C(=O)N1CCN(C(=O)Cc2ccccc2)CC1)c1cccc(C(F)(F)F)c1	nt	-0.5	-0.2	-1.5	nt	nt
COc1ccc(C(=O)/C=C/c2ccccc2)c(O)c1	-3.5	-0.1	0.7	8.2*	3.8	2.0

High-throughput results as filed in PubChem BioAssay.
